The values below come from the OligoGym collection.
Further: reference of the scale not given here.

One experiment has as its target ZNF653. Put plainly: pooled miR-30 sensor sort-seq; sequence = guide strand. Particulars: shRNA.
In turn, TTGACGTGGTTCTGGAAGCTGC had a sensor-assay potency score (higher = more potent) of -0.877.

For TTTGTCACTGTCAGGGTCTGAG, the sensor-assay potency score (higher = more potent) is -0.472.

With ATGATGGCTGACATGTCGCTGC, the sensor-assay potency score (higher = more potent) is -0.928.

The sequence ATAAATAGAACTTCTTGCCACA had a sensor-assay potency score (higher = more potent) of -0.586.

For the sequence TTCCTCTTGAAGGACTTGCCGC, the sensor-assay potency score (higher = more potent) is -0.882.

On to TTGTACTGCACCTCCGCAGTGT, for which the sensor-assay potency score (higher = more potent) is -0.237.

In turn, TTGGATAAATAGAACTTCTTGC yielded a sensor-assay potency score (higher = more potent) of -0.368.

On to TTCTTCCTCTTGAAGGACTTGC, for which the sensor-assay potency score (higher = more potent) was -0.65.

With TAGCAAGCACAGGTCCTCCTTC, the sensor-assay potency score (higher = more potent) was -0.219.

The target of the next experiment is ZNF654. Described as above. Particulars: shRNA.
The sequence TTCTGAACTAAACTGTCTGTTT yielded a sensor-assay potency score (higher = more potent) of 0.135.

TGAGTCTGTCTGAACATCCCAA yielded a sensor-assay potency score (higher = more potent) of -0.147.

Sequence TTGAGCTGCAGCAATTTGCTGC returned a sensor-assay potency score (higher = more potent) of 0.117.

Turning to TTCTTGTGGTACAACACTGGGC, the sensor-assay potency score (higher = more potent) is -0.302.

TTGATTTGCTAGTAGAAACTGG had a sensor-assay potency score (higher = more potent) of 0.3.

Turning to TTACACATGCAAAACTGCCTTT, the sensor-assay potency score (higher = more potent) turned out to be 0.225.

Take TATCTTGATCAGAACAGGCATC: the sensor-assay potency score (higher = more potent) is -0.711.

On to TAGGATTTGAGTCTGTCTGAAC, for which the sensor-assay potency score (higher = more potent) was -1.01.

As for TAAATATCCGGACACAACCAAG, the sensor-assay potency score (higher = more potent) was -1.3.

Regarding TAAAGTTTCCTTCTTGATCTGT, the sensor-assay potency score (higher = more potent) worked out at 0.508.

TTGTCGCACATTTAAATCGGTT registered a sensor-assay potency score (higher = more potent) of -1.07.

The sequence TTTGCTAGTAGAAACTGGCAGA returned a sensor-assay potency score (higher = more potent) of -0.0895.

For another experiment, the target named is ZNF674. The experiment is described as above. The settings on record: shRNA.
On to TATCTGCTCGTCAACTTCCCAG, for which the sensor-assay potency score (higher = more potent) is -1.05.

On to TTCTTGACCACTTTCATCCTTC, for which the sensor-assay potency score (higher = more potent) came to 0.42.

Consider TTGATGAGAGTTGACTTCCTAC, for which the sensor-assay potency score (higher = more potent) was -0.0843.

TTTACTACACTCATAAATGTTC: the sensor-assay potency score (higher = more potent) was -0.591.

As for TTTTACATTCTTGACCACTTTC, the sensor-assay potency score (higher = more potent) was -0.602.

The sequence TTGGACATTTGTCACATACAAA registered a sensor-assay potency score (higher = more potent) of -1.79.

Take TACAGAAACAAAGTCTGTGTTG: the sensor-assay potency score (higher = more potent) is -0.525.

In the case of TTTACAGAAACAAAGTCTGTGT, the sensor-assay potency score (higher = more potent) was -0.0841.

In the case of TTTTACAGAAACAAAGTCTGTG, the sensor-assay potency score (higher = more potent) is 0.624.

TTGACCACTTTCATCCTTCAGT showed a sensor-assay potency score (higher = more potent) of 0.00879.

The sequence TTCTACATATTTTACATTCTTG returned a sensor-assay potency score (higher = more potent) of -0.737.

For TACATTCTTGACCACTTTCATC, the sensor-assay potency score (higher = more potent) is -1.6.

The next experiment has as its target ZNF708. Described as above. Particulars: shRNA.
TCTGATATCCACATTTTCCATA: the sensor-assay potency score (higher = more potent) was -1.12.

For ATGTCTTATCTTATGTCTCTTT, the sensor-assay potency score (higher = more potent) was -1.05.

Sequence TACTGTGATGTCTTCCAGCTTT showed a sensor-assay potency score (higher = more potent) of -0.106.

TTTGTCACACTGAACTATTTTG gave a sensor-assay potency score (higher = more potent) of -1.74.

Regarding TTATCTTATGTCTCTTTGCATT, the sensor-assay potency score (higher = more potent) was -1.42.

Regarding TTCTCTAACATGACATTCCTAT, the sensor-assay potency score (higher = more potent) is -0.111.

TATCTTATGATTCGTAAGGTTT returned a sensor-assay potency score (higher = more potent) of -1.04.
